# According to the supplement of paper PMC3334620:
# Over roughly 33,000 sequences, “E-score (-0.5 to 0.5)” has its median near -0.012; the highest 2% begin near 0.29. The sample as a whole holds a higher share of the highest values than the screen did.
# Molecular target: T1, Ybr033w (UniProt P38073)
# T1 sequence: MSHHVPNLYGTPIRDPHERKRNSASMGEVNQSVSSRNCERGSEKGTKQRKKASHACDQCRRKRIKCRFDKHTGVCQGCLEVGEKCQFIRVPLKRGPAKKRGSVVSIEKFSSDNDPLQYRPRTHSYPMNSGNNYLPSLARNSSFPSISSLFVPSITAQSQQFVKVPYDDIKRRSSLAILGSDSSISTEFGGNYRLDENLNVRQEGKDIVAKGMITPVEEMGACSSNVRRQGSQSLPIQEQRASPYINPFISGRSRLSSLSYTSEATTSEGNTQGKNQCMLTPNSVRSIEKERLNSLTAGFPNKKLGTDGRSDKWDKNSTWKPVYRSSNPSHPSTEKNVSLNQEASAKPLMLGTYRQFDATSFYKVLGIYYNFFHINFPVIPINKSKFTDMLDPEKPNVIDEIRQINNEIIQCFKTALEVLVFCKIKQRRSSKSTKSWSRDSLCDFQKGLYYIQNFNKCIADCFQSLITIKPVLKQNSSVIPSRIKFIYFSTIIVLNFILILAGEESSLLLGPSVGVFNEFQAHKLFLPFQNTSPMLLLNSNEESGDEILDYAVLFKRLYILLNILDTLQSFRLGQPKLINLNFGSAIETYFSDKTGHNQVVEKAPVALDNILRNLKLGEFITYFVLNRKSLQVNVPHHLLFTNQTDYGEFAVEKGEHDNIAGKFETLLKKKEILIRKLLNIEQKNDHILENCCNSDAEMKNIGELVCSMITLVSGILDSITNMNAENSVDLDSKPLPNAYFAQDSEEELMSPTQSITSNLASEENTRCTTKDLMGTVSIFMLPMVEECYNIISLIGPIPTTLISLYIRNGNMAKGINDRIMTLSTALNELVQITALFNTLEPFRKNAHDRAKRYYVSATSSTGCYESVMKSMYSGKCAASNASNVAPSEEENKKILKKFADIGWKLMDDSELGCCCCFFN
# Assay: PBM E-score (8-mer binding enrichment) (E-score (-0.5 to 0.5)); higher = stronger / more preferred TF binding
# Settings: protein concentration: 200 nM; construct: GST-full length
# Protocol: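 Universal 'all 10-mer' protein binding microarrays (Agilent AMADID 015681) probed with GST-tagged S. cerevisiae TFs (full-length or DBD) made by in vitro transcription/translation (PURExpress), about 100-200 nM. Bound TF was detected with fluorescent anti-GST. Each ungapped 8-mer (which stands for itself and its reverse complement) is scored by the PBM enrichment score (E-score), a modified Wilcoxon-Mann-Whitney statistic from -0.5 to +0.5, computed with the Universal PBM Analysis Suite. Scale: above 0.35 generally sequence-specific binding.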
row,Sequence,PBM E-score
1,TCTGTCCA,-0.0429
2,AAGTTTAG,0.128
3,CATCTGTA,-0.105
4,GTGTTTGA,0.191
5,ACCAAAAT,0.111
6,ACTCCTCA,-0.135
7,ATGAACTC,0.0731
8,AGTTGTAT,0.0541
9,ACTTTAGG,-0.0326
10,ACGGATAT,0.192
11,AATAGTGT,0.289
12,ACCTAGCA,0.0895
13,ACCAAGCG,-0.0846
14,CGAAATAA,0.264
15,CATAATCC,0.0679
16,AACAAATC,0.315
17,GAAAACAA,0.115
18,AGAACCGC,0.096
19,AGCGCATC,0.0587
20,CACAATTC,0.16
21,AACGACAA,0.175
22,AGCAAAAT,0.2

row,Sequence,PBM E-score
1,CTGGATAC,-0.107
2,AGTAAGAA,0.208
3,GCATTCAC,0.216
4,CTGGAAAC,-0.0702
5,GTGTATTA,0.28
6,TCATTAAA,0.319
7,CACTTTTC,0.255
8,AGGAGCGG,-0.359
9,CATAAATC,0.146
10,TAAGCTTA,0.102
11,CACTTGCA,-0.0412
12,CTACAAAA,0.00298
13,ACGGGCAT,-0.108
14,CGAATTCA,-0.00151
15,AGTAACTG,0.0214
16,ACTAATTA,0.281
17,TATATTCA,0.303
18,TTACCTAA,0.156
19,CAAACTGA,0.14
20,CGATCAAC,-0.144
21,CTGGGAAA,0.135
22,TTAGTAAA,0.301

row,Sequence,PBM E-score
1,AATTAGTC,0.212
2,AAATGATG,0.248
3,ATTTCCTA,0.101
4,AAGCTAAA,0.107
5,CACATATA,0.0859
6,CTGTTGTC,-0.0159
7,TCTATTAA,0.292
8,GATTAATC,0.435
9,CTTGTGCC,-0.354
10,AATCAGCT,0.185
11,AGGATAAA,0.427
12,ATAGTTCA,0.202
13,AATATTAC,0.283
14,TCAAAACA,0.298
15,GCGGGGAC,-0.22
16,GTTGTCCA,0.00858
17,CATATTGA,0.0393
18,AAATACTC,0.316
19,CAGGAGGC,-0.202
20,GAGCCCTA,-0.201
21,ATGCTGCG,-0.15
22,AAAGTTAG,0.297

row,Sequence,PBM E-score
1,AAAATGAA,0.081
2,ATTGCCAA,-0.00029
3,ATTGAGTC,-0.0117
4,AAAATAAG,0.207
5,ATTATCCA,0.341
6,ATGATTCA,0.127
7,AATTTAGT,0.241
8,AACTTATA,0.353
9,ATATTCCA,0.395
10,AGTTAAAA,0.298
11,AAGAAGAA,0.185
12,GGCTCCAC,-0.267
13,CAGTAATG,0.282
14,CTTACTTA,0.0259
15,CATGATCC,0.0454
16,ACACACAT,0.117
17,CCGGGTCG,-0.279
18,CTACAATA,0.164
19,ATGGAAAA,0.32
20,CCTTGCTA,0.00278
21,AGACTGTA,-0.175
